This note sets out measurements from the supplement of paper PMC12669032.

A number with no mark means an inactive call.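 The calls were made as follows: active = AUC reduced over 20% with Padj below 0.05 in at least 2 of 3 replicates; inactive = otherwise.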

The assay deals with Fusobacterium nucleatum subsp. animalis. In words: growth AUC relative to DMSO control (median of replicates) (fraction); higher = more growth (less inhibition), active = hit call of the paper. Conditions: 20 µM; 24 h. The method, boiled down:
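Each value is the median of three biological replicates, grown on separate days, of a gut bacterial monoculture incubated anaerobically at 37 °C in mGAM with 20 µM compound (1% DMSO). Cultures started at OD600 0.05 and were read at OD600 hourly for 24 h, with the minimum OD set to 0. Area under the growth curve was normalised to the plate median of solvent-only wells, or to row and column medians on the industrial chemical plate.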
On to `CN(C)C(=O)Nc1ccc(Cl)c(Cl)c1`, for which the “growth AUC” value was 1.02. On to `CCOC(=O)C1CC(=O)C(=C(O)C2CC2)C(=O)C1` (stereo not drawn), for which the “growth AUC” value is 1.01. For the compound `COC(=O)C(C)Oc1ccc(Cl)cc1C` (stereo not drawn), the “growth AUC” value is 1.03. For the compound `FC(F)(F)C(=NOCC1OCCO1)c1ccc(Cl)cc1`, the “growth AUC” value is 1.08. `NC(=S)Nc1cccc2ccccc12`: the “growth AUC” value is 0.924. As for `CC(C)c1cc(Oc2ccccc2)cc(C(C)C)c1NC(=S)NC(C)(C)C`, the “growth AUC” value is 0.911. The same measure for `O=[N+](Nc1ccccc1)c1ccccc1`: 0.978. In the case of `Cc1[nH]n(C)c(=O)c1C(=O)c1ccc(C(F)(F)F)cc1S(C)(=O)=O`, the “growth AUC” value is 1.01.

In the case of `O=C=NC1CCC(CC2CCC(N=C=O)CC2)CC1` (stereo not drawn), the “growth AUC” value is 1.05. The same measure for `CCc1cccc(C)c1N(COC(C)C)C(=O)CCl`: 0.961. In the case of `O=C(Nc1ccc(Cl)cc1C(O)c1ccccc1)c1ccncc1` (stereo not drawn), the “growth AUC” value was 1.08.

Regarding `CNC(=O)Nc1nc2ccccc2s1`, the “growth AUC” value was 1. As for `CC(C)CNC(=O)N1CCNC1=O`, the “growth AUC” value is 1.07. As to `C/C=C/C(=O)Oc1c(C(C)CCCCCC)cc([N+](=O)[O-])cc1[N+](=O)[O-]` (mixture of isomers), the “growth AUC” value was 0.94.

With `CCOC(=O)NCCOc1ccc(Oc2ccccc2)cc1`, the “growth AUC” value is 0.943.

For `NC(=O)Cc1cccc2ccccc12`, the “growth AUC” value was 1.06.

Turning to `NS(=O)(=O)[O-].[NH4+]`, the “growth AUC” value is 1.09.

Regarding `COC(=O)c1ccc(C(=O)OC)cc1`, the “growth AUC” value is 1.01.
